Results on 7 molecules are retold here after PubChem BioAssay (Tox21).

Values without a mark were called inactive. Records with an inconclusive call do not appear. Activity calls are given as the source filed them. Unless noted, calls come from the whole dose curve; as a rule, active = well fitted curve in the direction sought with a large enough effect in the repeat runs; inconclusive = weak or mixed curves; inactive = no such curve, though single readings can be large; an effect the other way counts as inactive or inconclusive.

Assay [1] in a line: qHTS assay to identify small molecule agonists of the AP-1 signaling pathway - cell viability counter screen (AID 1159525; calls by dose curve; note: nearly all actives have a fitted effect of over 55% in size; note: potency is the fitted concentration of half-maximal effect). Put shortly: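 Intracellular ATP by Cell Titer Glo luminescence (30 min, RT) in the same ME-180 AP-1-bla wells after the 5 h compound exposure at 37 °C. Normalised to tetra n-octyl ammonium bromide and DMSO controls.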
A general note: qHTS replaces the single test concentration by a dilution series.

Assay [2] can be described thus: qHTS assay to identify small molecule agonists of the estrogen related receptor signaling pathway with the pleiotropic PPARgamma coactivator (PGC) from Tox21 10K library (AID 1224842). Note: % is set by controls: 0 for no effect and ±100 for the full control effect; nearly all actives have a fitted effect of over 15% in size. The essentials:
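Luminescence from One-Glo (30 min, room temperature) measured after PGC/ERR cells had 18 h at 37 C with pinned compound (23 nL in DMSO). Cells had been seeded at 2,000 per well and pre-incubated 6 h.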

A short description of assay [3]: qHTS RealTime-Glo MT Cell Viability Assay in HepG2 cells - 40 hour (AID 1224870). For activity change, negative = cytotoxic: % is set by controls: 0 for no effect and ±100 for the full control effect. Note: nearly all actives have a fitted effect of over 50% in size. Note: potency is the fitted concentration of half-maximal effect. The essentials: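 Real-time viability: cells seeded at 600 per well together with NanoLuc and cell-permeant prosubstrate, compounds added after 5 h incubation. Luminescence tracked at 0, 8, 16, 24, 32 and 40 h of exposure.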
A short description of assay [4]: A CellTox Green Cytotoxicity Assay to monitor cytotoxicity in HEK293 cells - 40 hour (AID 1224871). Note: nearly all actives have a fitted effect of over 45% in size. Note: potency is the fitted concentration of half-maximal effect. The essentials: (§1)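 Fluorescence from a DNA-binding dye excluded by viable cells was measured repeatedly in the same HEK293 wells (600 cells/well) during continuous compound exposure at 37 C. Each assay gives one read point: 0, 8, 16, 24, 32 or 40 h.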
Assay [5] in a line: qHTS RealTime-Glo MT Cell Viability Assay in HEK293 cells - 40 hour (AID 1224874). Note: nearly all actives have a fitted effect of over 50% in size. Note: potency is the fitted concentration of half-maximal effect. To be noted: RealTime-Glo luminescence; max response: hits give low values. The essentials: (§2)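 Luminescence, which tracks viable cell number through reduction of the prosubstrate to a NanoLuc substrate, was read over continuous 37 C culture. Cells (600/well) were premixed with reagent and rested 5 h before 23 nL of compound in DMSO was pinned.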

Assay [6] is described as follows: A CellTox Green Cytotoxicity Assay to monitor cytotoxicity in HepG2 cells - 16 hour (AID 1224876). Note: nearly all actives have a fitted effect of over 45% in size. Note: potency is the fitted concentration of half-maximal effect. The essentials:
(§3)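 Real-time cytotoxicity: fluorescence of a cell-impermeant cyanine dye binding DNA of dead HepG2 cells, measured repeatedly (0–40 h) during compound exposure at 37 C. Cells seeded 600/well with reagent, dosed after 5 h.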

A short description of assay [7]: qHTS RealTime-Glo MT Cell Viability Assay in HepG2 cells - 32 hour (AID 1224877). Note: nearly all actives have a fitted effect of over 55% in size. Note: potency is the fitted concentration of half-maximal effect. The essentials: (§4)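 HepG2 cells (600/well) were dispensed with RealTime-Glo reagents, incubated 5 h at 37 °C, then treated with compounds in DMSO for up to 40 h. Nonlytic NanoLuc luminescence reflecting viable cells was read at each stated time point.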
The nature of assay [8]: qHTS RealTime-Glo MT Cell Viability Assay in HEK293 cells - 0 hour (AID 1224880). Note: top concentration of the series differs between compounds; % is set by controls: 0 for no effect and ±100 for the full control effect; nearly all actives have a fitted effect of over 45% in size. The essentials:
as §2

A short description of assay [9]: A CellTox Green Cytotoxicity Assay to monitor cytotoxicity in HEK293 cells - 16 hour (AID 1224888). Note: nearly all actives have a fitted effect of over 35% in size. Note: potency is the fitted concentration of half-maximal effect. The essentials: as §1
A short description of assay [10]: qHTS RealTime-Glo MT Cell Viability Assay in HepG2 cells - 0 hour (AID 1224889). For activity change, negative = cytotoxicity: % is set by controls: 0 for no effect and ±100 for the full control effect. Note: nearly all actives have a fitted effect of over 50% in size. Note: potency is the fitted concentration of half-maximal effect. Put shortly:
as §4

Assay [11] is described as follows: A CellTox Green Cytotoxicity Assay to monitor cytotoxicity in HepG2 cells - 8 hour (AID 1224890). Note: % is set by controls: 0 for no effect and ±100 for the full control effect; nearly all actives have a fitted effect of over 45% in size. Put shortly:
as §3

Assay [12] in a line: qHTS assay to identify small molecule antagonists of the sonic hedgehog signaling (Shh) pathway (AID 1259369; calls by dose curve; note: nearly all actives have a fitted effect of over 45% in size; note: potency is the fitted concentration of half-maximal effect). Put shortly:
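Antagonist mode: compound added to 3T3 Gli1-Luc cells followed by conditioned-medium stimulation, 24 h at 37 C, 5% CO2. Inhibition taken as loss of Gli1-driven luciferase luminescence.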

The nature of assay [13]: qHTS assay to identify small molecule agonists or antagonists of the thyroid stimulating hormone receptor (TSHR) signaling pathway - wild type cell line counter screen (AID 1259384; calls by dose curve; note: % is set by controls: 0 for no effect and ±100 for the full control effect). Put shortly:
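Counter screen in untransfected Hek293: compounds (15-point titration, triplicate) plus phosphodiesterase inhibitor Ro20-1724 added after 18 h plating; 30 min RT. Intracellular cAMP via competitive d2/cryptate immunoassay, 1 h incubation.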

Assay [14] is described as follows: qHTS assay to identify small molecule agonists of the estrogen receptor alpha (ER-alpha) signaling pathway in the presence of an antagonist - cell viability counter screen (AID 1259386). Note: series mostly up to about 92 µM; % is set by controls: 0 for no effect and ±100 for the full control effect; nearly all actives have a fitted effect of over 30% in size. Put shortly: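 Compounds tested at 15 concentrations for 22 h at 37C alongside 10.0nM (final) ICI-182,780 antagonist, in VM7Luc4E2 cells grown in phenol red-free, charcoal-stripped medium. Viability read by CellTiter-Fluor fluorescence after 1 h reagent incubation.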

Assay [15] is described as follows: qHTS assay to identify small molecule antagonists of the TGF-beta/Smad signaling pathway - cell viability counter screen (AID 1346824). Note: % is set by controls: 0 for no effect and ±100 for the full control effect; nearly all actives have a fitted effect of over 50% in size. The essentials: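 Cytotoxicity counter-screen run in the same wells as the beta-lactamase Smad reporter read: CellTiter-Glo luminescence after 30 min at room temperature. HEK 293T SBE-bla cells had 5 hr compound exposure at 37 C with TGF-beta1 (0.25 ng/mL stock).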

Assay [16] is described as follows: qHTS assay to identify small molecule agonists of the TGF-beta/Smad signaling pathway - cell viability counter screen (AID 1346829). Put shortly: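 SBE-bla HEK 293T cells plated overnight, compound exposure 5 hr at 37 C. Viability read in the same wells by CellTiter-Glo luminescence after 30 min at room temperature, following the beta-lactamase read.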
Assay [17] can be described thus: qHTS assay to identify small molecule agonists of the TGF-beta/Smad signaling pathway (AID 1346859; active = well fitted activation curve with a large enough effect in the signal ratio in the repeat runs, not every such curve was filed as active; the % refers to the signal ratio; note: series mostly up to about 77 µM; % is set by controls: 0 for no effect and ±100 for the full control effect). The essentials: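 SBE-bla HEK 293T, 4,000 cells/well, plated o/n; cpd in DMSO, 5 hr, 37 C/5% CO2; B/G FRET substrate 2 hr RT; ex 405, em 460/530 nm.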
Assay [18] addresses Voltage-gated inwardly rectifying potassium channel KCNH2 (Homo sapiens) (UniProt Q12809). As to the kind of experiment: Human Ether-a-go-go-Related Gene (hERG) channel small molecule antagonists: fluorescence cell-based qHTS assay (AID 1671200). Note: nearly all actives have a fitted effect of over 50% in size. Note: potency is the fitted concentration of half-maximal effect. Put shortly: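 Channel function was assessed by thallium flux. Cells seeded the previous day and kept at 37 C took up FluxOR II dye over 1 h in the dark at room temperature, then sat another 10 min before stimulation.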

A short description of assay [19]: qHTS assay to identify small molecule antagonists of the androgen receptor (AR) signaling pathway using the MDA cell line in the presence of 0.5 nM R1881 - cell viability counter screen (AID 1259242). Note: nearly all actives have a fitted effect of over 45% in size. Note: potency is the fitted concentration of half-maximal effect. The essentials: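 Live-cell protease activity was measured by CellTiter-Fluor fluorescence after 30 min. Before that, MDA-kb2 MMTV-luciferase cells had 16 hr at 37C without CO2, exposed to test compounds and 0.5 nM R1881 final.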

Assay [20] in a line: qHTS assay to identify small molecule HDAC inhibitors - cell viability counter screen (AID 1259365). Put shortly:
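Luminescence from CellTiter-Glo, developed 30min at room temperature, reports viability of wild-type HCT-116 cells treated 2hr with compounds at 37 C and 5% CO2 after overnight plating.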

Sequence of Voltage-gated inwardly rectifying potassium channel KCNH2 (Homo sapiens) (Q12809 whole entry, looked up): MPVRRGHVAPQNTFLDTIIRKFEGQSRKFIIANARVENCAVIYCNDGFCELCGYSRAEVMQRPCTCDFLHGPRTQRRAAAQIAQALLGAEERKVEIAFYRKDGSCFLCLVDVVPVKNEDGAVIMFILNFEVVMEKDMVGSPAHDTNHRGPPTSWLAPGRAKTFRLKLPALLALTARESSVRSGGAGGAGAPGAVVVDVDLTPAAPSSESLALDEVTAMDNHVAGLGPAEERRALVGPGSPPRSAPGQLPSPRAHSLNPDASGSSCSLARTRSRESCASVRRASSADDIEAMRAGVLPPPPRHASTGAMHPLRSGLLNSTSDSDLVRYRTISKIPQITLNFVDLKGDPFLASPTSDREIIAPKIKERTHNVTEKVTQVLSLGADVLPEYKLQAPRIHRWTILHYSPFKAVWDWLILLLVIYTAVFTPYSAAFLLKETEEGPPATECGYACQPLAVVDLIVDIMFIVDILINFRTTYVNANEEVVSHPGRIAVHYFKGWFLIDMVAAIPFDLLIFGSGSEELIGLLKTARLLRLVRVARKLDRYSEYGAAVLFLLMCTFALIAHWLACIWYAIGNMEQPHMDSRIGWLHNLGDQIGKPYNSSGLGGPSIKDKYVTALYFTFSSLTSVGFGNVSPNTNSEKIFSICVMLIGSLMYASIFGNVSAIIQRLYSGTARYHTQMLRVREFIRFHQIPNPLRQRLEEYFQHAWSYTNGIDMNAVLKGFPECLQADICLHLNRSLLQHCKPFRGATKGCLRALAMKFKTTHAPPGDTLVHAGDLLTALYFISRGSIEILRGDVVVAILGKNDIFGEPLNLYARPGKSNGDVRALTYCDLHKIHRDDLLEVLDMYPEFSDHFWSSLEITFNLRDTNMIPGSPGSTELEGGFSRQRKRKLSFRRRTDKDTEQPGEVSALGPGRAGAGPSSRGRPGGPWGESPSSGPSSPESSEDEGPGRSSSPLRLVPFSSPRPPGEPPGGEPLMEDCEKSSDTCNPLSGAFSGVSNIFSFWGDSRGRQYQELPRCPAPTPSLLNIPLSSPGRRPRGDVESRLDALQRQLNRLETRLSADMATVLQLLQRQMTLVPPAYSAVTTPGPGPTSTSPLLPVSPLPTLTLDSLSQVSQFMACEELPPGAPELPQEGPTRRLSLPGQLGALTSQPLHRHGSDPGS

For `Cc1ccc(N(SC(F)(Cl)Cl)S(=O)(=O)N(C)C)cc1`, the Potency in assay [1] was 30.9 µM (active); in [3], 9.77 µM (active); in assay [4], 4.9 µM (active); in assay [5], 5.49 µM (active); in assay [6], 17.4 µM (active); in assay [7], 9.77 µM (active). Besides, the Potency in assay [9] is 24.5 µM (active); in assay [12], 2.73 µM (active); in [18], 21.9 µM (active). Also, the Potency result in assay [2], in assay [10], in assay [11], in assay [14] and in assay [15] was “inactive” each time. Besides, the molecule was called inactive in [8], in [13], in assay [16] and in [17].
As to `COc1cc(OC)c(OC)cc1C=O`, the Potency result in assay [1], in [2], in assay [3], in [4], in [6] and in assay [7] was “inactive” throughout. Moreover, the Potency entry in assay [9], in [10], in assay [19], in [14], in assay [15] and in assay [18] was “inactive” throughout. Moreover, the max response in assay [5] is -0.404%. In addition, the molecule was called inactive in assay [8], in [20], in assay [13], in [16] and in assay [17]. In addition, the Potency in assay [12] is 13.3 µM (active).
`O=C(c1ccccc1)C(Cl)Cl`: the Potency entry in assay [1], in [2], in assay [3], in assay [6], in assay [7] and in [9] was “inactive” throughout. The Potency entry in assay [10], in assay [11], in assay [19], in assay [14] and in [15] was “inactive” throughout. Besides, the Potency was 34.7 µM (active) in assay [4], 38.9 µM (active) in [5] and 30.6 µM (active) in assay [12]. The call in assay [8] and in [16] was inactive.
With `CNC(=O)Oc1cc(C)c(SC)c(C)c1`, the Potency result in [1], in [3], in assay [6], in assay [7], in assay [10] and in assay [11] was “inactive” in each case. Besides, the Potency result in assay [19], in [14], in assay [15] and in assay [18] was “inactive” each time. Moreover, the molecule was called inactive in [8], in [20], in assay [13], in assay [16] and in [17]. Moreover, the Potency in [9] is 21.9 µM (active); in assay [12], 8.63 µM (active).
On to `c1ccc2c(c1)Sc1ccccc1N2CC1CN2CCC1CC2` (configuration not stated), for which the Potency entry in [1], in assay [2], in assay [14] and in assay [15] was “inactive” in each case. For the same molecule, the Potency in assay [3] is 21.3 µM (active); in [4], 26.8 µM (active); in assay [5], 23.9 µM (active); in assay [6] it was 23.9 µM (active); in [7], 23.9 µM (active); in assay [19], 29.8 µM (active). In addition, the results for the Potency in assay [12] and in assay [18] were 9.44 µM (active) and 5.35 µM (active), respectively. In addition, the result in assay [20], in assay [13], in assay [16] and in assay [17] was inactive.
For the molecule `Cc1ccc2nc3sc(=O)sc3nc2c1`, the results for the activity change, negative = cytotoxic in assay [3] and in assay [7] were -11.2% [at 15.8 µM] and -8.61% [at 15.8 µM], respectively. Also, the figures for the cytotoxicity increase in [4], in assay [6] and in [11] were -10.2% [at 15.8 µM], -9.02% [at 15.8 µM] and -5.93% [at 15.8 µM], respectively. For the same molecule, the max response in [5] was 3.19%. Further, the activity change, negative = cytotoxicity in assay [8] was -3.58% [at 15.8 µM]; in [10] it was 15.7% [at 15.8 µM]; in assay [20], 4.09% [at 19 µM]; in assay [14], -6.53% [at 19 µM]; in assay [16] it was 17% [at 15.8 µM]. Further, the activity change in [9] was -2.03% [at 15.8 µM, hits give high values]. Moreover, the values for the viability change, negative = cytotoxic in assay [19] and in [15] were -14.8% [at 19 µM] and 2.33% [at 15.8 µM], respectively. Further, the results for the activity change, negative = inhibition in [12] and in [18] were -28.1% [at 19 µM] and 2.68% [at 15.8 µM], respectively. Moreover, in [13], the cAMP activity change is 3.67% [at 18.9 µM]. Also, in assay [17], the activation was -3.69% [at 15.8 µM].
As for `C[C@]12CC[C@@H](O)C[C@@H]1CC[C@@H]1[C@@H]2CC[C@]2(C)C(=O)CC[C@@H]12`, the Potency is 49 µM (active) in assay [1]; 49 µM (active) in assay [4]; 24.5 µM (active) in [5]; 34.7 µM (active) in [10]; 19.3 µM (active) in assay [12]. For the same molecule, the Potency entry in assay [3], in [6], in [7], in assay [9], in assay [11] and in assay [19] was “inactive” each time. Besides, the Potency entry in [14], in assay [15] and in assay [18] was “inactive” each time. Also, the call in [8], in assay [20], in assay [16] and in assay [17] was inactive.
